Measurements: PubChem BioAssay (NCI)
Where “and” joins values, the source holds several entries; their conditions need not be identical. Equal values may be shown once. Compounds without any hit were thinned out: in the full panel of roughly 83,000, 20% have a hit.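 Testing used 96-well plates and a 48-hour single-concentration exposure. Example: -40 means 40% of the starting cells died.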 Calls of active or inactive are those of the source. The calls were made as follows: active = growth percent below 10; inactive = the rest.

Assays:
Assay in all cases: NCI-60 one-dose screen, 48 h (100 = growth as untreated, 0 = no growth, -100 = all killed)
Settings in all cases: 10 µM unless noted
T-47D breast = system: T-47D breast
BT-549 breast = system: BT-549 breast
MDA-MB-435 melanoma = system: MDA-MB-435 melanoma
SW-620 colon = system: SW-620 colon
MCF7 breast = system: MCF7 breast
HCT-116 colon = system: HCT-116 colon
HCC-2998 colon = system: HCC-2998 colon
KM12 colon = system: KM12 colon

Measured: growth

O=C1Nc2ccccc2/C1=C/c1cccn1CCCCCn1c2ccccc2c(=O)c2ccccc21
active: T-47D breast 1.55% | MCF7 breast 1.17%
inactive: BT-549 breast 65.5% | MDA-MB-435 melanoma 93.6% | SW-620 colon 100% | HCT-116 colon 69.8% | HCC-2998 colon 42.5% | KM12 colon 12.1%

NS(=O)(=O)c1ccc(C(=O)N=Nc2c(O)[nH]c3c(F)cccc23)cc1
inactive: T-47D breast 97% | BT-549 breast 99.7% | MDA-MB-435 melanoma 107% | SW-620 colon 100% | MCF7 breast 96.4% | HCT-116 colon 103% | HCC-2998 colon 106% | KM12 colon 107%

O=C(Nc1ccc2ncsc2c1)c1csc(Nc2ccc3[nH]ncc3c2)n1
active: MDA-MB-435 melanoma -27.1%
inactive: T-47D breast 36.4% | BT-549 breast 73.4% | SW-620 colon 20.9% | MCF7 breast 21.6% | HCT-116 colon 47.5% | HCC-2998 colon 72.5% | KM12 colon 30.9%

N#CSc1c[nH]c2ccc(/C=C/C(=O)/C=C(/C=C/c3ccc4[nH]cc(SC#N)c4c3)OB(F)F)cc12
active: T-47D breast -7.65% | BT-549 breast -10.2% | MDA-MB-435 melanoma -77.4% | SW-620 colon 2.13% | MCF7 breast 7.23% | HCT-116 colon -49.5%
inactive: HCC-2998 colon 31.9% | KM12 colon 19.6%

N#CC1C(=O)c2ccccc2C1c1ccccc1 (stereo not given)
inactive: T-47D breast 96.5% and 99.9% | BT-549 breast 107% | MDA-MB-435 melanoma 104% and 102% | SW-620 colon 121% and 104% | MCF7 breast 102% and 99.5% | HCT-116 colon 105% and 101% | HCC-2998 colon 111% and 115% | KM12 colon 109% and 102%

CCN(CC)CCOc1ccc(/C(=C(\Cl)c2ccccc2)c2ccccc2)cc1
active: MDA-MB-435 melanoma 7.34% | SW-620 colon -55%
inactive: T-47D breast 23.4% and 48.9% | BT-549 breast 43.4% and 92.6% | MCF7 breast 16.2% and 27.4% | HCT-116 colon 11.4% and 57.8% | HCC-2998 colon 35.7% and 98.3% | KM12 colon 21.8% and 75.9%

Clc1ccc(Nc2nc(Nc3ccc(Cl)cc3)nc(Nc3ccc(-c4cc(-c5cccc(Cl)c5)on4)cc3)n2)cc1
inactive: T-47D breast 83.3% | BT-549 breast 98.6% | MDA-MB-435 melanoma 104% | SW-620 colon 96.6% | MCF7 breast 86.6% | HCT-116 colon 99.6% | HCC-2998 colon 121% | KM12 colon 104%

CC1=C2[C@@H](CC1)[C@]1(C)O[C@@](C(C)C)(C[C@H]1OC(=O)CO)[C@H]2OC(=O)C1CC1c1ccccc1 (stereo not given in full)
inactive: T-47D breast 41.5% | BT-549 breast 88.8% | MDA-MB-435 melanoma 96.7% | SW-620 colon 84.6% | MCF7 breast 75.1% | HCT-116 colon 89% | HCC-2998 colon 82.9% | KM12 colon 73.9%

CC(=O)N1N=C(c2ccc(F)cc2)CC1c1sc(N(C)Cc2ccccc2)nc1Cl (stereo not given)
inactive: T-47D breast 74.1% | BT-549 breast 95.2% | MDA-MB-435 melanoma 96.5% | SW-620 colon 99.4% | MCF7 breast 76% | HCT-116 colon 84.5% | HCC-2998 colon 91.2% | KM12 colon 92.4%

CC[C@@H]1NC(=O)[C@H]([C@H](O)[C@H](C)C/C=C/c2ccc(CN3C(=O)C(C)=C(C)C3=O)cc2)N(C)C(=O)[C@H](C(C)C)N(C)C(=O)[C@H](CC(C)C)N(C)C(=O)[C@H](CC(C)C)N(C)C(=O)[C@@H](C)NC(=O)[C@H](C)NC(=O)[C@H](CC(C)C)N(C)C(=O)[C@H](C(C)C)NC(=O)[C@H](CC(C)C)N(C)C(=O)CN(C)C1=O
inactive: T-47D breast 54.7% | BT-549 breast 82.4% | MDA-MB-435 melanoma 82.7% | SW-620 colon 97.7% | MCF7 breast 50.9% | HCT-116 colon 54.8% | HCC-2998 colon 87.2% | KM12 colon 78.7%

O=C1N=c2ccccc2=C1c1sc(=S)n(C2CC(=O)N(c3ccc(Cl)cc3)C2=O)c1O (stereo not given)
inactive: T-47D breast 97.9% | BT-549 breast 105% | MDA-MB-435 melanoma 102% | SW-620 colon 99.8% | MCF7 breast 91.1% | HCT-116 colon 96.7% | HCC-2998 colon 105% | KM12 colon 100%

CC(=O)N1N=C(c2ccc(Nc3nc(Nc4ccc(F)cc4)nc(Nc4ccc(Cl)cc4)n3)cc2)CC1c1ccc(N(C)C)cc1 (stereo not given)
inactive: T-47D breast 24.3% | BT-549 breast 69.5% | MDA-MB-435 melanoma 18.7% | SW-620 colon 78.5% | MCF7 breast 29.9% | HCT-116 colon 130% and 24.2% | HCC-2998 colon 22% | KM12 colon 55.5%

COc1cc(-c2nn(-c3cccc(NC(=O)CCN4CCN(C)CC4)c3)cc2-c2ccncc2)ccc1Cl
inactive: T-47D breast 35.3% | BT-549 breast 22.4% | SW-620 colon 26.8% | MCF7 breast 13.8% | HCT-116 colon 17% | HCC-2998 colon 54.7% | KM12 colon 22.2%
active: MDA-MB-435 melanoma -46.3%

COc1ccc(-c2nnc3n(C)c(=O)c4ccccc4n23)cc1O
inactive: T-47D breast 30.2% | BT-549 breast 41.4% | SW-620 colon 23.9% | MCF7 breast 18.2% | HCT-116 colon 13.1% | HCC-2998 colon 33.7% | KM12 colon 24.2%
active: MDA-MB-435 melanoma -40.8%

Cc1ccc(C(=O)N(CCCN)[C@@H](c2nc3cc(Cl)ccc3c(=O)n2Cc2ccccc2)C(C)C)cc1
active: T-47D breast -41.7% | MDA-MB-435 melanoma -89.9% | SW-620 colon -77.6% | MCF7 breast -61.2% | HCT-116 colon -77.9% | HCC-2998 colon -74.4% | KM12 colon -45.8%
inactive: BT-549 breast 24.2%

Cc1ccc(NC(=O)c2ccc(CN3CCN(C)CC3)cc2)cc1Nc1nccc(-c2cccnc2)n1
inactive: T-47D breast 81.4% and 57.8% | BT-549 breast 105% and 61.1% | MDA-MB-435 melanoma 92.6% and 77.7% | SW-620 colon 110% and 88.6% | MCF7 breast 91.9% and 55.7% | HCT-116 colon 81.4% and 55.1% | HCC-2998 colon 122% and 96.8% | KM12 colon 107% and 69%

Cn1cc(-c2nc3c(F)cc4[nH]ncc4c3c3c2CCCC3)c(C(F)F)n1
inactive: T-47D breast 50.8% | BT-549 breast 31.1% | MDA-MB-435 melanoma 27.1% | SW-620 colon 56.3% | MCF7 breast 46.5% | HCT-116 colon 39.7% | HCC-2998 colon 90.6% | KM12 colon 23.2%

CC(C)(C)c1cc(NC(=O)Nc2ccc(-c3cn4c(n3)sc3cc(OCCN5CCOCC5)ccc34)cc2)no1
13.7% (inactive) and 9.16% (active): KM12 colon
active: T-47D breast -33% and -23.2% | BT-549 breast 4.32% and 9.08%
inactive: MDA-MB-435 melanoma 65.1% and 31.5% | SW-620 colon 49.9% and 21.1% | HCC-2998 colon 39.1% and 56.4%
8.69% (active) and 14.3% (inactive): HCT-116 colon
9.99% (active) and 22.3% (inactive): MCF7 breast

Cc1cc(N2CCN(CC(=O)Nc3ccc4c(ccn4Cc4ccccc4)c3)CC2)nc(N2CCCCCC2)n1
inactive: T-47D breast 42.7% | BT-549 breast 65.1% | MDA-MB-435 melanoma 60.7% | SW-620 colon 56.8% | MCF7 breast 20.5% | HCT-116 colon 38.8% | HCC-2998 colon 64.5% | KM12 colon 37.6%

N#CC(Cc1cccc2ccccc12)c1cc2ccccc2[nH]1 (stereo not given)
inactive: T-47D breast 83.8% | BT-549 breast 90.1% | MDA-MB-435 melanoma 102% | SW-620 colon 89.3% | MCF7 breast 82.5% | HCT-116 colon 83.7% | HCC-2998 colon 99.2% | KM12 colon 88%

O=c1ccc2nc(-c3ccccn3)nn(-c3ccccc3)c-2c1
inactive: BT-549 breast 86.6% | MDA-MB-435 melanoma 90.7% | HCT-116 colon 48.7% | HCC-2998 colon 98.8% | KM12 colon 98.4%
active: T-47D breast -28.4% | SW-620 colon -61.8% | MCF7 breast -56%

CCN1CCN(CC(=O)Nc2nc3ccc(NCc4ccc(C)cc4)cc3s2)CC1
active: MDA-MB-435 melanoma -41.8%
inactive: T-47D breast 50.7% | BT-549 breast 88% | SW-620 colon 44.2% | MCF7 breast 35.6% | HCT-116 colon 13% | HCC-2998 colon 80.9% | KM12 colon 73%

COc1ccc(-c2ccc(-c3ccc(C(=N)N)cn3)s2)cc1Cl
inactive: BT-549 breast 107%
active: T-47D breast -43.4% | MDA-MB-435 melanoma -96.9% | SW-620 colon -87.5% | MCF7 breast -68.9% | HCT-116 colon -62.6% | HCC-2998 colon -80.9% | KM12 colon -45.3%

Cc1c(C(C)(C)O)cn2ncnc(Oc3ccc(NC(=O)Nc4ccc(Cl)c(C(F)(F)F)c4)cc3)c12
inactive: T-47D breast 21.8% | BT-549 breast 58% | MDA-MB-435 melanoma 37.4% | SW-620 colon 62% | MCF7 breast 25.2% | HCT-116 colon 28.6% | HCC-2998 colon 85.7% | KM12 colon 24.8%

C=C1CC[C@@H]2[C@](C)(COC(C)=O)[C@H](OC(C)=O)CC[C@@]2(C)[C@@H]1CC(Nc1ccc(S(=O)(=O)Nc2nccs2)cc1)C1=CCOC1=O (stereo not given in full)
active: BT-549 breast -23.5% | MDA-MB-435 melanoma -8.31% | SW-620 colon -72.7% | MCF7 breast -21.3% | HCT-116 colon -30.4% | KM12 colon -0.895%
inactive: T-47D breast 34.6% | HCC-2998 colon 54.2%
